Screens (PubChem BioAssay)
IL-1B inflam inh: qHTS for Inhibitors of Inflammasome Signaling: IL-1-beta AlphaLISA Primary Screen; 360,000 compounds, 4.7% hits; activity change, % at 57.5 µM; THP-1 LPS/ATP IL-1B secretion, AlphaLISA, 16 h; stronger effect = lower value; in the data active = activity change below about -50%; inconclusive = mostly about -30% to -49%
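THP-1 cells pretreated 1 hr with compounds (up to 57.5 uM final), then stimulated with LPS (250 ng/mL final) plus ATP (1.25 mM final); secreted IL-1B measured by AlphaLISA after 16 hr, decreased signal indicating inhibition.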
DT40 TDP1 CPT: qHTS for Inhibitors of human tyrosyl-DNA phosphodiesterase 1 (TDP1): qHTS in cells in presence of CPT; Potency, µM (doses to about 46.2 µM), hits mostly inhibitors; chicken DT40 Tdp1-/-;hTDP1 cells + 20 nM CPT, ATP luminescence, 48 h; 420,000 compounds, 12% hits; note: nearly all actives have a fitted effect of over 55% in size
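Cell growth measured by CellTiter-Glo luminescence after a minimum 48 h, 37 C compound exposure with 20 nM CPT in Tdp1-knockout DT40 cells stably expressing hTDP1, seeded 400/well; qHTS titration format.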
uPA surface inh: qHTS for Inhibitors of Cell Surface uPA Generation; cell surface uPA generation assay, qHTS; AID 540303, 2011; 330,000 compounds, 0.31% hits; Potency, µM (doses to about 38.3 µM), hits mostly inhibitors; active = well fitted inhibition curve with a large enough effect; inconclusive = small, poorly fitted or top-dose-only effect; inactive = no such curve, though single readings can be large or run the other way; tested in mouse RAW 264.7 cells; note: nearly all actives have a fitted effect of over 55% in size
TDP1 cell noCPT: qHTS for Inhibitors of human tyrosyl-DNA phosphodiesterase 1 (TDP1): qHTS in cells in absence of CPT; DT40 Tdp1-/- hTDP1 cells, no CPT, ATP luminescence, 48 h; Potency, µM (doses to about 46.2 µM), actives largely listed as inhibitors; 420,000 compounds, 15% hits; AID 686978, 2013; note: nearly all actives have a fitted effect of over 55% in size
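Stably hTDP1-transfected Tdp1-null chicken DT40 cells were treated with library compounds minus camptothecin and grown for at least 48 hr at 37 °C, after which cellular ATP was quantified by luminescence.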
HT1080NT lethal: qHTS for induction of synthetic lethality in tumor cells producing 2HG: qHTS for the HT-1080-NT fibrosarcoma cell line; HT-1080-NT fibrosarcoma viability, CellTiter-Glo ATP luminescence, 48 h; Potency, µM (titrated, usually from 46.1 µM), most hits filed as cytotoxic; 360,000 compounds, 1.6% hits; AID 686970, 2013;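 note: NT is the 2HG producing partner of a matched IDH1 knockdown line; nearly all actives have a fitted effect of over 55% in size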
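Compounds were tested in concentration-response format on HT-1080-NT cells for 48 hours at 37 degrees C. Cell viability came from CellTiter-Glo luminescence; curves were classified by r2, response magnitude and activity.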
HT1080 IDH1KD tx: qHTS for induction of synthetic lethality in tumor cells producing 2HG: qHTS for the HT-1080-IDH1KD cell line; HT-1080 IDH1 knockdown viability, ATP luminescence, 48 h; Potency, µM (highest dose often 46.1 µM), hits mostly cytotoxic; 360,000 compounds, 2% hits; AID 686971, 2013
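Using the IDH1-knockdown HT-1080 line run in the same batch and compound series as the NT line, viability after 48 h at 37 °C was determined by CellTiter-Glo luminescence and expressed as % activity.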
Large screens that a line does not name were inactive. Most compounds without a hit are left out; they make up all but 19% or so of the library. Unless noted, calls come from the whole dose curve; as a rule, active = well fitted curve in the direction sought with a large enough effect; inconclusive = small, poorly fitted or top-dose-only effect, or another doubt; inactive = no such curve, though single readings can be large; an effect the other way counts as inactive or inconclusive.

O=C(CC1CC2CCC1C2)N1CCN(S(=O)(=O)c2ccc(F)cc2)CC1 (stereo not drawn)	none (no result: uPA surface inh)
COC(=O)N1CCc2c(sc(NC(=O)C3COc4ccccc4O3)c2C(N)=O)C1 (stereo not drawn)	DT40 TDP1 CPT 14.6µM, TDP1 cell noCPT 16.4µM
Cc1ccc2oc(C(=O)N(Cc3ccc(N(C)C)cc3)CC3CCCO3)c(C)c2c1 (stereo not drawn)	DT40 TDP1 CPT inconclusive, TDP1 cell noCPT 18µM
Nc1ccc(-c2nc3ccc([N+](=O)[O-])cc3[nH]2)cc1	IL-1B inflam inh -80, DT40 TDP1 CPT inconclusive, TDP1 cell noCPT inconclusive
Cc1ccc2[nH]c(C(=O)N3CCc4c(cnc(C)c4CNC(=O)c4ccccc4F)C3)cc2c1	none (no result: IL-1B inflam inh, uPA surface inh, HT1080NT lethal, HT1080 IDH1KD tx)
N#Cc1sc2nccc(Nc3ccccc3)c2c1N	DT40 TDP1 CPT inconclusive, TDP1 cell noCPT 2.06µM
CC1=NN(c2ccccc2)C(=O)C1N=Nc1ccccc1 (stereo not drawn)	none
Cc1ccc(S(=O)(=O)NNC(=O)Nc2ccc(Cl)c(Cl)c2)cc1	DT40 TDP1 CPT inconclusive, TDP1 cell noCPT 16µM
CCCC(=O)Nc1sc(-c2ccccc2)c(-c2ccccc2)c1C(=O)O	none
CN1CCN(C(=O)c2cc(COc3c(F)cccc3F)on2)CC1c1ccccc1 (stereo not drawn)	TDP1 cell noCPT inconclusive
Nc1nc(N)c(Br)c(Nc2ccc(Cl)c(Cl)c2)n1	DT40 TDP1 CPT inconclusive, TDP1 cell noCPT inconclusive, HT1080 IDH1KD tx inconclusive
Nc1c(C(=O)Nc2ccc(Cl)c(C(F)(F)F)c2)sc2nc(-c3ccncc3)ccc12	DT40 TDP1 CPT inconclusive, TDP1 cell noCPT 10.3µM (no result: IL-1B inflam inh, uPA surface inh, HT1080NT lethal, HT1080 IDH1KD tx)
COc1ccc(CCNC(=O)c2c(O)nc3c(C)cccn3c2=O)cc1	DT40 TDP1 CPT 16µM, TDP1 cell noCPT inconclusive (no result: IL-1B inflam inh, uPA surface inh, HT1080NT lethal, HT1080 IDH1KD tx)
Cc1ccc(CNC(=O)CCCN2C(=O)CCn3nc(-c4cccn4C)cc32)cc1	TDP1 cell noCPT inconclusive (no result: IL-1B inflam inh, uPA surface inh, HT1080NT lethal, HT1080 IDH1KD tx)
CC(=O)c1ccc(OCC(=O)N(C2CCCCC2)C2CCS(=O)(=O)C2)cc1 (stereo not drawn)	none
CCCC12CN3CC(C)(CN(C1)C3c1ccc(CC)cc1)C2=O (stereo not drawn)	DT40 TDP1 CPT inconclusive, TDP1 cell noCPT 4.6µM (no result: IL-1B inflam inh, uPA surface inh, HT1080NT lethal, HT1080 IDH1KD tx)
COc1ccc(CNCCC(c2ccc3c(c2)OCO3)c2ccccc2OC)cc1 (stereo not drawn)	DT40 TDP1 CPT 6.51µM, TDP1 cell noCPT 2.91µM (no result: IL-1B inflam inh, uPA surface inh, HT1080NT lethal, HT1080 IDH1KD tx)
COc1ccc2c(c1)c(C(=O)N/N=C/c1ccc(O)c(O)c1)c(C)n2C	DT40 TDP1 CPT inconclusive, TDP1 cell noCPT 26µM
Cn1c(=O)c2c(nc(C3CC4C5CCC(C5)C4C3)n2C)n(C)c1=O (stereo not drawn)	DT40 TDP1 CPT inconclusive, TDP1 cell noCPT 16µM
CC1=C(C(=O)N(C(C)C)C(C)C)CC(CC(=O)NC2CCCCC2)C(=O)N1CCC1=CCCCC1 (stereo not drawn)	DT40 TDP1 CPT inconclusive, TDP1 cell noCPT 23µM (no result: uPA surface inh)
Cc1onc(-c2ccccc2)c1C(=O)N/N=C/c1ccc(Br)cc1	IL-1B inflam inh inconclusive, DT40 TDP1 CPT inconclusive
Cc1cccc(-c2cc(C(=O)N3CCCc4ccccc43)c3ccccc3n2)c1	DT40 TDP1 CPT 23µM, TDP1 cell noCPT inconclusive
COc1ccc(NC(=O)CCc2nnc3n(C)c(=O)c4sccc4n23)cc1	DT40 TDP1 CPT inconclusive (no result: IL-1B inflam inh, uPA surface inh, HT1080NT lethal, HT1080 IDH1KD tx)
